Here are results for 20 molecules from PubChem BioAssay (NCATS).

Records with an inconclusive call do not appear. Activity calls are given as the source filed them. Calls follow the shape of the dose curve; as a rule, active = well fitted inhibition curve with a large enough effect; inconclusive = small, poorly fitted or top-dose-only effect; inactive = flat fitted curve, though single readings scatter. Peptide text beside a SMILES is read from it.

Common to all, as to assay: qHTS profiling for inhibitors of Plasmodium falciparum proliferation (AID 504749); also: nearly all actives have a fitted effect of over 60% in size
Common to all, as to conditions: P. falciparum in erythrocytes, SYBR Green DNA, 72 h; series mostly up to 28.7 µM
(In general: Quantitative high-throughput screening tests each substance at several concentrations.)

One assay concerns ATS189. In a few lines: (§1)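 P. falciparum-infected erythrocytes (0.3% parasitemia, 2.5% hematocrit final) were exposed to compounds for 72 h at 37 C in 5% CO2, then lysed with SYBR Green buffer overnight at room temperature; parasite DNA fluorescence was normalized to artemisinin and DMSO controls.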
In another assay the test system is ATS95. An outline of the steps: as §1
The next assay concerns C2A. An outline of the steps: as §1
A further assay concerns CP185. In a few lines: as §1
The next assay has as its system CP191. An outline of the steps:
as §1

A further assay has as its system CP192. An outline of the steps: as §1
For another assay, the system named is CP194. An outline of the steps: as §1
For a further assay, the system named is CP201. In a few lines: as §1
Another assay concerns CP203. An outline of the steps:
as §1

The next assay has as its system CP211. An outline of the steps: as §1
Potency is read from the fitted curve at half-maximal effect.

As to `CCCCCCCCCCCCCC[n+]1ccc(C)cc1`, the Potency was 5.62 µM (active) in the assay with ATS189; 2.82 µM (active) in the assay on ATS95; 3.16 µM (active) in the assay on C2A; 5.01 µM (active) in the assay on CP185; 2.82 µM (active) in the assay on CP191; 4.78 µM (active) in the assay on CP192. The Potency in the assay on CP194 is 4.26 µM (active); in the assay with CP201, 4.78 µM (active); in the assay on CP203, 3.79 µM (active); in the assay with CP211, 3.38 µM (active).

For the molecule `CC1=C(/C=C/C(C)=C/C=C/C(C)=C/C=C/C=C(C)/C=C/C=C(C)/C=C/C2=C(C)C(=O)CCC2(C)C)C(C)(C)CCC1=O`, the Potency result with ATS189, in the assay on ATS95, with C2A, in the assay on CP185, with CP191 and in the assay on CP192 was “inactive” each time. Besides, the Potency entry in the assay with CP194, with CP201, with CP203 and in the assay on CP211 was “inactive” in each case.

As to `CN=C(NC#N)Nc1ccc(C2=NNC(=O)C[C@@H]2C)cc1`, the Potency result in the assay on ATS189, in the assay with ATS95, in the assay with C2A, in the assay on CP185 and in the assay on CP191 was “inactive” in each case.

Turning to `COc1ccc2c3c1O[C@H]1C[C@@H](O)C=C[C@@]31CCN(C)C2`, the Potency entry with ATS189, in the assay with ATS95, with C2A, in the assay with CP185, in the assay on CP191 and in the assay on CP192 was “inactive” each time. The Potency entry in the assay with CP194, in the assay with CP201, with CP203 and in the assay with CP211 was “inactive” each time.

As for `Cc1ccccc1`, the Potency entry in the assay on ATS189, in the assay with ATS95, with C2A, in the assay with CP185, in the assay on CP191 and in the assay with CP192 was “inactive” in each case. The Potency result in the assay on CP194, in the assay on CP201, in the assay on CP203 and with CP211 was “inactive” each time.

For `O=C(O)CN(CCN(CC(=O)O)CC(=O)O)CC(=O)O`, the Potency result in the assay on ATS189, in the assay with ATS95, with C2A, in the assay on CP185, in the assay on CP191 and in the assay on CP192 was “inactive” in each case. Moreover, the Potency entry with CP194, with CP201, in the assay on CP203 and in the assay on CP211 was “inactive” throughout.

On to `CC[N+](C)(C)Cc1ccccc1Br`, for which the Potency entry in the assay with ATS189, in the assay with ATS95, in the assay with C2A, in the assay with CP185, in the assay with CP191 and in the assay on CP192 was “inactive” in each case. In addition, the Potency result in the assay on CP194, in the assay on CP201, with CP203 and in the assay with CP211 was “inactive” each time.

In the case of `CCOC(=O)C1=CC2(CC)CCCN3CCc4c(n1c1ccccc41)C32` (stereo not given), the Potency is 8.91 µM (active) in the assay on ATS189; 11.2 µM (active) in the assay with ATS95; 10 µM (active) in the assay on C2A; 8.91 µM (active) in the assay on CP185; 8.91 µM (active) with CP191.

With `CC1=C(/C=C/C(C)=C/C=C/C(C)=C/C=C/C=C(C)/C=C/C=C(C)/C=C/C2=C(C)CCCC2(C)C)C(C)(C)CCC1`, the Potency result in the assay on ATS189, in the assay with ATS95, with C2A, in the assay on CP185, with CP191 and with CP192 was “inactive” each time. Further, the Potency entry in the assay on CP194, in the assay on CP201, with CP203 and in the assay with CP211 was “inactive” in each case.

Take `CCCCCCCC(=O)O`: the Potency entry in the assay on ATS189, in the assay on ATS95, with C2A, in the assay with CP185, with CP191 and with CP192 was “inactive” in each case. Besides, the Potency result in the assay with CP194, in the assay with CP201, in the assay with CP203 and in the assay on CP211 was “inactive” throughout.

Consider `CC(C)(C)C(=O)OCOC(=O)[C@@H]1N2C(=O)[C@@H](N=CN3CCCCCC3)[C@H]2SC1(C)C`, for which the Potency entry in the assay with ATS189, with ATS95, in the assay on C2A, with CP185, with CP191 and in the assay on CP192 was “inactive” in each case. Also, the Potency entry in the assay on CP194, in the assay with CP201, with CP203 and in the assay with CP211 was “inactive” in each case.

`CC(=O)N[C@@H](CC(=O)O)C(=O)N[C@@H](CCC(=O)O)C(=O)O` (Ac-Asp-Glu-OH): the Potency result in the assay with ATS189, in the assay with ATS95, with C2A, in the assay on CP185, in the assay with CP191 and in the assay on CP192 was “inactive” each time. Besides, the Potency result in the assay on CP194, in the assay with CP201, in the assay on CP203 and in the assay on CP211 was “inactive” each time.

Turning to `COC(=O)[C@H]1[C@H]2CC3c4[nH]c5ccccc5c4CCN3C[C@@H]2CC[C@@H]1O` (stereo not given in full), the Potency result in the assay on ATS189, in the assay with ATS95, with C2A, in the assay with CP185 and in the assay with CP191 was “inactive” each time.

For the molecule `CCCC(=O)O[C@]1(C(=O)CCl)[C@H](C)C[C@@H]2[C@H]3CCC4=CC(=O)C=C[C@]4(C)[C@@]3(F)C(=O)C[C@@]21C`, the Potency was 2.82 µM (active) with ATS189; 3.55 µM (active) in the assay with ATS95; 3.55 µM (active) with C2A; 3.16 µM (active) in the assay on CP185; 0.891 µM (active) in the assay on CP191; 4.78 µM (active) in the assay with CP192. Besides, the Potency in the assay with CP194 is 3.01 µM (active); with CP201 it was 3.79 µM (active); in the assay on CP203, 4.78 µM (active); in the assay with CP211, 1.51 µM (active).

As for `C=CCSSSCC=C`, the Potency entry in the assay on ATS189, with ATS95, in the assay with C2A, in the assay with CP185, with CP191 and in the assay with CP192 was “inactive” throughout. Moreover, the Potency entry in the assay with CP194, in the assay on CP201, in the assay with CP203 and in the assay with CP211 was “inactive” in each case.

As for `CO[C@H](C(=O)[C@@H](O)[C@@H](C)O)C1Cc2cc3cc(O[C@H]4C[C@@H](O[C@H]5C[C@@H](O)[C@H](O)[C@@H](C)O5)[C@@H](O)[C@@H](C)O4)c(C)c(O)c3c(O)c2C(=O)[C@H]1O[C@H]1C[C@@H](O[C@H]2C[C@@H](O[C@H]3C[C@](C)(O)[C@H](O)[C@@H](C)O3)[C@H](O)[C@@H](C)O2)[C@H](O)[C@@H](C)O1` (stereo not given in full), the Potency with ATS189 is 0.158 µM (active); in the assay with ATS95, 0.126 µM (active); with C2A, 0.224 µM (active); in the assay with CP185, 0.199 µM (active); in the assay with CP191 it was 0.178 µM (active); in the assay on CP192, 2.13 µM (active). Also, the Potency is 2.69 µM (active) with CP194, 2.13 µM (active) in the assay on CP201, 2.69 µM (active) with CP203 and 2.13 µM (active) with CP211.

Turning to `CCOC(C)=O`, the Potency result in the assay with ATS189, with ATS95, in the assay on C2A, with CP185, in the assay on CP191 and with CP192 was “inactive” in each case. Also, the Potency entry in the assay with CP194, in the assay on CP201, in the assay with CP203 and in the assay on CP211 was “inactive” each time.

With `CCN(CC)Cc1cc(Nc2ccnc3cc(Cl)ccc23)ccc1O`, the Potency was 0.141 µM (active) with ATS189; 0.0631 µM (active) in the assay with ATS95; 0.0562 µM (active) with C2A; 0.0631 µM (active) with CP185; 0.0398 µM (active) in the assay on CP191; 0.161 µM (active) in the assay with CP192. For the same molecule, the Potency in the assay with CP194 is 0.128 µM (active); in the assay with CP201, 0.0907 µM (active); with CP203, 0.144 µM (active); in the assay on CP211, 0.0642 µM (active).

Regarding `CCCCCC(CC)COC(=O)CC(C(=O)OCC(CC)CCCC)S(=O)(=O)O` (stereo not given), the Potency result with ATS189, with ATS95, with C2A, in the assay on CP185 and with CP191 was “inactive” throughout.

For the molecule `Cc1ccccc1OCC(O)CNCCOc1ccc(C(N)=O)cc1` (stereo not given), the Potency entry with ATS189, in the assay on ATS95, with C2A, with CP185, in the assay with CP191 and in the assay on CP192 was “inactive” in each case. Moreover, the Potency entry in the assay on CP194, in the assay on CP201, in the assay with CP203 and in the assay on CP211 was “inactive” throughout.
